L3MBTL1 block = qHTS Assay for the Inhibitors of L3MBTL1; Lethal(3)malignant brain tumor-like protein 1 (Homo sapiens), Q9Y468; AlphaScreen L3MBTL1–H3K9me1 peptide binding; Potency, µM (titrated, usually from 57.1 µM), usual class: inhibitors; 230,000 compounds, 0.66% hits; further: nearly all actives have a fitted effect of over 60% in size
Target sequence (Q9Y468 whole entry, looked up): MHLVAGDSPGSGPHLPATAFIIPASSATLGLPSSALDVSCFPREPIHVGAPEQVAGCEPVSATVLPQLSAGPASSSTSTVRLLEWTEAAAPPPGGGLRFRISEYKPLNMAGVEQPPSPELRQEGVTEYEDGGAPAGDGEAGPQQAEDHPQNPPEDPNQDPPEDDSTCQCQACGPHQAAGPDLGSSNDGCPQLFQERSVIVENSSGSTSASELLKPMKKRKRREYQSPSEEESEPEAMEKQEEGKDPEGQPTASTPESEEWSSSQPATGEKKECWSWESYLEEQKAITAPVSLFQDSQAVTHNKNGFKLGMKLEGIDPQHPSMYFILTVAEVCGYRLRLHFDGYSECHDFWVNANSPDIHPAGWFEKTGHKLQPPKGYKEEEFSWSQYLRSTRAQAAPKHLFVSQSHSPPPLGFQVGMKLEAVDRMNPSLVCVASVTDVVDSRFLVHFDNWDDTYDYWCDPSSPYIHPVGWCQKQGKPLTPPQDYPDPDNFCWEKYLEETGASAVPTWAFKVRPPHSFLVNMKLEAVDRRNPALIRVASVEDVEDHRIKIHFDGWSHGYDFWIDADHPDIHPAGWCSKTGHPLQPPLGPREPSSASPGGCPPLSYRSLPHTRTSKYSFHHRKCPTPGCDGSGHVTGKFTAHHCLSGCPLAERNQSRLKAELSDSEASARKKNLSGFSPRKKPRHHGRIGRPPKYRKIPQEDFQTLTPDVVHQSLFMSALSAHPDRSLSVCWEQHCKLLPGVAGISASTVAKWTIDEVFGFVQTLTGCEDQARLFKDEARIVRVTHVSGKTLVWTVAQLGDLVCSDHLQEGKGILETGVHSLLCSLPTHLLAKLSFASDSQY
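AlphaScreen assay: L3MBTL1 (50 nM final) was preincubated 30 min at room temperature with biotinylated H3(1-15)K9me1 peptide (75 nM final), then 30 min with library compounds; streptavidin donor and nickel chelate acceptor beads (10 ug/mL final) added, 30 min dark.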
HTT aggregate = qHTS Multiplex Assay to Identify Dual Action Probes in a Cell Model of Huntington: Aggregate Formation (GFP); PC12 HttQ103-GFP aggregates, Acumen cytometry, 40 h; Potency, µM (series often up to 46.1 µM), hits mostly inhibitors; 220,000 compounds, 1.1% hits; further: nearly all actives have a fitted effect of over 60% in size
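Aggregates are detected as GFP objects 1–25 µm with signal 6 STDEV over background in lysates of induced PC12 cells. These carry Huntingtin exon 1 with 103 glutamines fused to GFP under an ecdysone promoter; compounds titrated.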
HTT ATP protect = qHTS Multiplex Assay to Identify Dual Action Probes in a Cell Model of Huntington: Cytoprotection (ATP). PC12 HTT-Q103 induced, cytoprotection, ATP luminescence, 40 h. 230,000 compounds, 0.14% hits. Potency, µM (highest dose often 56.4 µM), usual class: activators; further: nearly all actives have a fitted effect of over 45% in size
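Readout: ATPlite luminescence (ATP level). Model: stable PC12, inducible Htt exon1 Q103-GFP. Inducer: tebufenozide, 100 nM final. Compounds: dose series. No G418 in medium.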
JMJD2E inh = qHTS Assay for Inhibitors of Human Jumonji Domain Containing 2E (JMJD2E) | 230,000 compounds, 1.6% hits | AID 2147, 2009 | Potency, µM (series often up to 57.1 µM), most hits filed as inhibitors | JMJD2E catalytic domain, FDH-coupled NADH fluorescence (FDH is formaldehyde dehydrogenase); further: nearly all actives have a fitted effect of over 50% in size
Of the large screens only hits and unclear results are named; the others gave an inactive call. The list is not random: actives were taken first. Their share in the collection is about 1.8%. Unless noted, the call rests on the fitted dose curve; in most records, active means well fitted curve in the direction sought with a large enough effect; inconclusive means small, poorly fitted or top-dose-only effect, or another doubt; inactive means no such curve, though single readings can be large; an effect the other way counts as inactive or inconclusive.

NC(=NCc1ccc(Cl)c(Cl)c1)NC(=O)c1nc(Cl)c(N)nc1N	JMJD2E inh inconclusive (no result: L3MBTL1 block, HTT aggregate)
Cc1cc(C)cc(NC(=O)c2ccc(CNc3c(N4CCOCC4)c(=O)c3=O)cc2)c1	none (no result: L3MBTL1 block)
CS(=O)(=O)Nc1ccccc1C(=O)Nc1cccc(Cl)c1	HTT aggregate 11µM, JMJD2E inh inconclusive
O=C(Nc1ccccc1)Nc1ccc(S(=O)(=O)N2CCCCC2)cc1	HTT aggregate 12.6µM, JMJD2E inh inconclusive
Nc1nnnn1CC(=O)N/N=C/c1cc([N+](=O)[O-])ccc1O	L3MBTL1 block 0.16µM, JMJD2E inh 7.9µM
COc1ccc(C2CC(C(F)(F)F)n3nc(C(=O)NCc4c(C)nn(C)c4C)c(Cl)c3N2)cc1 (stereo not drawn)	HTT aggregate 8.91µM (no result: L3MBTL1 block)
COc1cc2cc3c(N)c(C(=O)NCc4ccco4)sc3nc2cc1OC	JMJD2E inh inconclusive
COc1ccc(-c2nc3cnc(N4CCNCC4)nc3n(-c3ccccc3)c2=O)cc1	none (no result: L3MBTL1 block, HTT aggregate, JMJD2E inh)
CC(=O)NCc1cc(Cl)c2cccnc2c1O	L3MBTL1 block 22µM (no result: HTT aggregate, HTT ATP protect, JMJD2E inh)
O=C(CN1C(=O)c2ccccc2S1(=O)=O)c1ccc(O)c(O)c1	JMJD2E inh 14.1µM (no result: L3MBTL1 block)
CCNc1ncc2nc(-c3cccc(C#N)c3)c(=O)n(CCC#N)c2n1	none (no result: L3MBTL1 block, HTT aggregate, JMJD2E inh)
COc1cccc2c1C(=O)c1c(O)c3c(c(O)c1C2=O)C[C@@](O)(C(=O)CO)C[C@@H]3OC1C[C@@H](N)[C@H](O)[C@H](C)O1 (stereo partly drawn)	none (no result: L3MBTL1 block, HTT aggregate, JMJD2E inh)
Cc1ccc(-c2nc(NC(=O)c3nn(C)cc3[N+](=O)[O-])sc2C)cc1	none (no result: L3MBTL1 block)
CCc1n(CC(O)COCC2CC=CCC2)c2ccccc2[n+]1C (stereo not drawn)	JMJD2E inh 11µM
COC(=O)c1cc(C)sc1NC(=O)C1CC(=O)NN1Cc1ccccc1 (stereo not drawn)	none
CN(C)C(=O)/N=N/C(=O)N(C)C	none (no result: L3MBTL1 block, HTT aggregate, HTT ATP protect)
C#C[C@]1(O)CC[C@@H]2[C@H]3CCC4=Cc5oncc5C[C@]4(C)[C@@H]3CC[C@@]21C	none (no result: L3MBTL1 block, HTT aggregate)
Cc1ccccc1N=Cc1cccc(O)c1O	L3MBTL1 block 2.5µM, JMJD2E inh 11µM (no result: HTT ATP protect)
CC(C)(C)n1ncc(Oc2ccccc2[N+](=O)[O-])c(Cl)c1=O	HTT aggregate 13µM (no result: HTT ATP protect)
COc1ncc2nc(-c3cccs3)c(=O)n(CCc3ccccc3)c2n1	none (no result: L3MBTL1 block, HTT aggregate, JMJD2E inh)
CO[C@@H]1/C=C\O[C@]2(C)Oc3c(C)c(O)c4c(O)c(c(CN5CCN(C)CC5)c(O)c4c3C2=O)NC(=O)/C(C)=C\C=C[C@@H](C)[C@@H](O)[C@H](C)[C@@H](O)[C@H](C)[C@H](OC(C)=O)[C@@H]1C	none (no result: L3MBTL1 block, HTT aggregate, JMJD2E inh)
CCc1n(CC(O)COC2CCCCC2)c2ccccc2[n+]1C (stereo not drawn)	JMJD2E inh 10µM
O=C(CN1CCCC1)NC(c1ccccc1)c1ccccc1	L3MBTL1 block 4µM (no result: HTT aggregate, HTT ATP protect, JMJD2E inh)
COc1ccc(-n2c(-c3ccc(Br)cc3)c[n+]3c2CCC3)cc1	HTT aggregate inconclusive (no result: L3MBTL1 block)
CN1C(=O)C2(OCC(COc3ccc(Cl)cc3)O2)c2ccccc21 (stereo not drawn)	HTT aggregate 1µM
CCCCC/C=C\C/C=C\CCCCCCCCCC(=O)NCCCC(=O)O	HTT ATP protect inconclusive (no result: L3MBTL1 block, HTT aggregate)
COc1ccc(-c2n[nH]c(C(F)(F)F)c2-c2cc3ccccc3o2)c(O)c1	HTT aggregate 3.5µM, JMJD2E inh inconclusive
Oc1ccc(Cl)c2cccnc12	JMJD2E inh inconclusive (no result: L3MBTL1 block)
O=C(Nc1cccc(S(=O)(=O)NC2=NCCC2)c1)c1cc(-c2ccco2)nc2ccccc12	L3MBTL1 block 7.08µM, JMJD2E inh inconclusive
COc1cc2cc3c(N)c(C(=O)Nc4sc(C)c(C)c4C#N)sc3nc2cc1OC	L3MBTL1 block 3.2µM, JMJD2E inh inconclusive
Cc1ccc(-c2onc3ccc(C=O)cc23)cc1	JMJD2E inh inconclusive (no result: L3MBTL1 block)
Cc1nc2ccc(NS(=O)(=O)c3ccc(Br)cc3)cc2s1	none (no result: HTT aggregate, HTT ATP protect, JMJD2E inh)
O=S(c1ccc2ccccc2c1)c1cnns1 (stereo not drawn)	HTT aggregate 18µM
COc1cccc(/C=N/NC(=O)c2c(-c3ccccc3)noc2C)c1O	HTT aggregate inconclusive, JMJD2E inh 32µM
COc1cccc(-c2nnc(NC(=O)c3ccc(S(=O)(=O)N4CCOCC4)cc3)o2)c1	HTT aggregate 10µM, JMJD2E inh inconclusive
Nc1ncnc2c1nc(Br)n2[C@@H]1O[C@H]2COP(=O)(O)O[C@@H]2[C@@H]1O	none (no result: L3MBTL1 block, HTT aggregate, JMJD2E inh)
O=S(=O)(c1ccc(F)cc1)N1CCCC(c2nc(-c3ccc(F)cc3)no2)C1 (stereo not drawn)	none (no result: HTT aggregate, HTT ATP protect, JMJD2E inh)
Cc1ccc(S(=O)(=O)Nc2ccc3nc(C)sc3c2)cc1	HTT aggregate 14µM
COc1ccc(-n2nnnc2SCC(N)=O)cc1	none
O=C(c1ccco1)N1CCC2(CC1)CCN(c1ccncc1)CC2	none (no result: L3MBTL1 block, HTT aggregate, JMJD2E inh)
O=C(Nc1nccs1)c1cc(-c2ccccc2)nc2ccccc12	none (no result: HTT ATP protect)
Cc1ccc2nc(N3CCN(c4cccc(C)c4C)CC3)c3nnnn3c2c1	JMJD2E inh 3.5µM
O=C(Nc1ccc(C(=O)N2CCOCC2)cc1)Nc1cccc(Cl)c1	HTT aggregate 11µM
CCS(=O)(=O)c1ccc(N=Nc2ccc(O)c3ncccc23)c(OC)c1	HTT aggregate inconclusive, JMJD2E inh 14µM (no result: L3MBTL1 block)
CCC(=O)Nc1nc(-c2ccccc2)ns1	HTT aggregate inconclusive
O=NC1=C(c2c(O)[nH]c3ccccc23)CCCC1	none (no result: L3MBTL1 block)
Cc1ccc(C2=NC(C)(C)N=C2SCC(=O)Nc2ccc(Cl)cc2)cc1	none (no result: L3MBTL1 block)
Cc1ccc(OCC(=O)NNC(=S)NC(=O)C(C)(C)C)c(Br)c1	HTT aggregate 11µM, JMJD2E inh inconclusive (no result: HTT ATP protect)
Cc1sc2ncn(CCn3cnc4sc(C)c(C)c4c3=O)c(=O)c2c1C	HTT aggregate 0.447µM
Cc1ccc(-c2nc(NC(=O)c3nn(C)cc3[N+](=O)[O-])sc2C)cc1C	HTT aggregate 7.9µM (no result: L3MBTL1 block)
CCCCCCCCCCCCCCCCOC[C@@H](COCC(F)(F)F)OP(=O)(O)OCO	none (no result: L3MBTL1 block, HTT aggregate, JMJD2E inh)
